According to PubChem BioAssay AID1159580 (chemical genetic matrix, 2015):
Among all 5,500 compounds or so, about 2,000 (36%) were called active. Inconclusive results (about 18%) are left out. Cut-off read from the data, not from the text of the source: active = normalized growth mostly below about 0.91 (no sharp cut-off); inconclusive = no clear call, values can overlap the other calls; inactive = mostly above about 0.92. This is one part of the list.

Assay: chemical genetic growth profiling, strain panel (AID 1159580);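 note: tested at 20 µM; growth read once vehicle control cultures reached saturation at 30 °C; 1 = growth at the plate median or of vehicle wells; lower values mean less growth of the strain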
Conditions: growth OD

Measured: normalized growth

C=C1c2c(Cl)ccc(O)c2C(O)=C2C(=O)[C@]3(O)C(O)=C(C(N)=O)C(=O)[C@@H](N(C)C)[C@@H]3[C@@H](O)[C@H]12
active: S. cerevisiae deletion strains, locus YLR268W, strain sec22, hits give low values 0.866 | S. cerevisiae deletion strains, locus YMR058W, strain fet3, hits give low values 0.841 | S. cerevisiae deletion strains, locus YNL209W, strain ssb2, hits give low values 0.924
inactive: S. cerevisiae deletion strains, locus YJR075W, strain HOC1, hits give low values 0.96 | S. cerevisiae deletion strains, locus YKL009W, strain mrt4, hits give low values 1 | S. cerevisiae deletion strains, locus YKL068W, hits give low values 0.989 | S. cerevisiae deletion strains, locus YKL085W, strain MDH1 (second series), hits give low values 0.971 | S. cerevisiae deletion strains, locus YKL085W, strain MDH1, hits give low values 0.971 | S. cerevisiae deletion strains, locus YKL160W, strain elf1, hits give low values 0.999 | S. cerevisiae deletion strains, locus YKL190W, strain CNB1, hits give low values 0.979 | S. cerevisiae deletion strains, locus YKR001C, strain vps1, hits give low values 0.917 | S. cerevisiae deletion strains, locus YKR026C, strain gcn3, hits give low values 0.983 | S. cerevisiae deletion strains, locus YKR091W, strain srl3, hits give low values 0.973 | S. cerevisiae deletion strains, locus YLL001W, strain dnm1, hits give low values 1.01 | S. cerevisiae deletion strains, locus YLL026W, hits give low values 0.996 | S. cerevisiae deletion strains, locus YLL041C, strain sdh2, hits give low values 0.985 | S. cerevisiae deletion strains, locus YLR027C, strain aat2, hits give low values 1 | S. cerevisiae deletion strains, locus YLR039C, strain RIC1, hits give low values 0.968 | S. cerevisiae deletion strains, locus YLR058C, strain SHM2, hits give low values 0.937 | S. cerevisiae deletion strains, locus YLR102C, strain apc9, hits give low values 0.986 | S. cerevisiae deletion strains, locus YLR113W, strain HOG1, hits give low values 1.01 | S. cerevisiae deletion strains, locus YLR221C, strain rsa3, hits give low values 0.935 | S. cerevisiae deletion strains, locus YLR258W, strain gsy2, hits give low values 0.948 | S. cerevisiae deletion strains, locus YLR262C, strain YPT6 (second series), hits give low values 0.974 | S. cerevisiae deletion strains, locus YLR262C, strain YPT6, hits give low values 0.997 | S. cerevisiae deletion strains, locus YLR320W, strain mms22, hits give low values 0.926 | S. cerevisiae deletion strains, locus YLR330W, strain CHS5, hits give low values 0.981 | S. cerevisiae deletion strains, locus YLR342W, strain FKS1 (second series), hits give low values 0.875 | S. cerevisiae deletion strains, locus YLR342W, strain FKS1, hits give low values 0.965 | S. cerevisiae deletion strains, locus YLR357W, strain rsc2, hits give low values 0.895 | S. cerevisiae deletion strains, locus YLR370C, strain arc18, hits give low values 0.988 | S. cerevisiae deletion strains, locus YLR371W, strain rom2, hits give low values 0.987 | S. cerevisiae deletion strains, locus YLR384C, strain iki3, hits give low values 0.988 | S. cerevisiae deletion strains, locus YLR418C, strain cdc73, hits give low values 0.899 | S. cerevisiae deletion strains, locus YML016C, strain PPZ1, hits give low values 0.968 | S. cerevisiae deletion strains, locus YML032C, strain rad52, hits give low values 0.937 | S. cerevisiae deletion strains, locus YML120C, strain ndi1, hits give low values 0.993 | S. cerevisiae deletion strains, locus YML124C, strain tub3, hits give low values 0.977 | S. cerevisiae deletion strains, locus YMR078C, strain ctf18, hits give low values 0.983 | S. cerevisiae deletion strains, locus YMR125W, strain sto1, hits give low values 0.954 | S. cerevisiae deletion strains, locus YMR129W, hits give low values 0.981 | S. cerevisiae deletion strains, locus YMR205C, strain PFK2, hits give low values 0.998 | S. cerevisiae deletion strains, locus YMR223W, strain ubp8, hits give low values 0.969 | S. cerevisiae deletion strains, locus YMR231W, strain pep5, hits give low values 0.987 | S. cerevisiae deletion strains, locus YMR263W, strain SAP30, hits give low values 0.957 | S. cerevisiae deletion strains, locus YMR307W, strain GAS1, hits give low values 0.887 | S. cerevisiae deletion strains, locus YNL067W, strain RPL9B, hits give low values 0.93 | S. cerevisiae deletion strains, locus YNL071W, strain lat1, hits give low values 0.96 | S. cerevisiae deletion strains, locus YNL128W, strain TEP1, hits give low values 0.936 | S. cerevisiae deletion strains, locus YNL153C, strain GIM3, hits give low values 0.897 | S. cerevisiae deletion strains, locus YNL183C, strain NPR1, hits give low values 0.947 | S. cerevisiae deletion strains, locus YNL233W, strain BNI4, hits give low values 0.919 | S. cerevisiae deletion strains, locus YNL248C, strain rpa49, hits give low values 0.921 | S. cerevisiae deletion strains, locus YNL250W, strain rad50, hits give low values 0.96 | S. cerevisiae deletion strains, locus YNL271C, strain bni1, hits give low values 0.961 | S. cerevisiae deletion strains, locus YNL298W, strain CLA4, hits give low values 1 | S. cerevisiae deletion strains, locus YNL307C, strain MCK1, hits give low values 0.965 | S. cerevisiae deletion strains, locus YNL322C, strain KRE1 (second series), hits give low values 0.958 | S. cerevisiae deletion strains, locus YNL322C, strain KRE1, hits give low values 0.985 | S. cerevisiae deletion strains, locus YNR049C, strain mso1, hits give low values 0.971 | S. cerevisiae deletion strains, locus YNR052C, strain pop2, hits give low values 0.99 | S. cerevisiae deletion strains, locus YOL006C, strain TOP1, hits give low values 0.839 | S. cerevisiae deletion strains, locus YOL012C, strain htz1 0.807 | S. cerevisiae deletion strains, locus YOL147C, strain pex11, hits give low values 0.975 | S. cerevisiae deletion strains, locus YOR001W, strain rrp6, hits give low values 0.997 | S. cerevisiae deletion strains, locus YOR061W, strain CKA2, hits give low values 0.973 | S. cerevisiae deletion strains, locus YOR069W, strain VPS5, hits give low values 0.974 | S. cerevisiae deletion strains, locus YOR070C, strain gyp1, hits give low values 0.951 | S. cerevisiae deletion strains, locus YOR080W, strain dia2, hits give low values 0.988 | S. cerevisiae deletion strains, locus YOR083W, strain WHI5, hits give low values 0.96 | S. cerevisiae deletion strains, locus YOR106W, strain vam3, hits give low values 0.974 | S. cerevisiae deletion strains, locus YOR136W, strain idh2, hits give low values 0.997 | S. cerevisiae deletion strains, locus YOR144C, strain elg1, hits give low values 0.984 | S. cerevisiae deletion strains, locus YOR184W, strain ser1, hits give low values 0.978 | S. cerevisiae deletion strains, locus YOR231W, strain MKK1, hits give low values 0.972 | S. cerevisiae deletion strains, locus YOR265W, strain rbl2, hits give low values 0.974 | S. cerevisiae deletion strains, locus YOR270C, strain vph1, hits give low values 0.97 | S. cerevisiae deletion strains, locus YOR290C, strain snf2, hits give low values 0.916 | S. cerevisiae deletion strains, locus YOR316C, strain cot1, hits give low values 0.992 | S. cerevisiae deletion strains, locus YPL051W, strain arl3, hits give low values 0.973 | S. cerevisiae deletion strains, locus YPL055C, strain LGE1, hits give low values 0.94 | S. cerevisiae deletion strains, locus YPL078C, strain atp4, hits give low values 1.02 | S. cerevisiae deletion strains, locus YPL106C, strain sse1, hits give low values 0.898 | S. cerevisiae deletion strains, locus YPL240C, strain hsp82, hits give low values 1 | S. cerevisiae deletion strains, locus YPL241C, strain CIN2, hits give low values 0.978 | S. cerevisiae deletion strains, locus YPL256C, strain CLN2, hits give low values 1.01 | S. cerevisiae deletion strains, locus YPR119W, strain clb2, hits give low values 0.985 | S. cerevisiae deletion strains, locus YPR141C, strain kar3, hits give low values 0.979 | S. cerevisiae deletion strains, locus YPR163C, strain tif3, hits give low values 0.958 | S. cerevisiae deletion strains, locus YPR167C, strain met16, hits give low values 0.977 | S. cerevisiae deletion strains, strain wtn01, hits give low values 0.934 | S. cerevisiae strains, strain wild type, hits give low values 0.95
